Shown are actives, neighbours in structure and some others; about 4% of the full set was active somewhere.
Anthrax LF prot = Bacillus anthracis LF protease inhibitors, primary screen, biochemical, multiplex microsphere, MLPCN library; inhibition, % at 10 µM; multiplex microsphere protease cleavage assay; AID 588501, 2011; 360,000 compounds, 0.12% hits; note: plate controls were buffer without enzyme for full effect and enzyme alone for no effect
Bead autofluor = compound fluorescence in toxin protease inhibitor counterscreen; compound autofluorescence counterscreen, microsphere flow cytometry; stronger effect = higher value; fluorescence intensity (no concentration beside the values); 360,000 compounds, 3.1% hits; AID 624483; in the data active = fluorescence intensity above about 16000; inconclusive = no clear call, values can overlap the other calls
BoNT-F LC inh = BoNT/F light chain protease inhibitors, primary screen, biochemical, flow cytometry, MLPCN library; Botulinum neurotoxin type F light chain protease (Clostridium botulinum); Multiplex microsphere protease cleavage assay; inhibition, % at 10 µM; 360,000 compounds, 0.22% hits; AID 588497, 2011; in the data active = inhibition above about 35%, passing the limit was not always enough; inconclusive = no clear call, values can overlap the other calls; note: plate controls were buffer without enzyme for full effect and enzyme alone for no effect
DUSP3 inh = VHR1 phosphatase inhibitors, primary screen, biochemical, absorbance, uHTS | recombinant VHR phosphatase, pNPP absorbance | 290,000 compounds, 0.52% hits | inhibition, % at 13.3 µM | Dual specificity protein phosphatase 3 (Homo sapiens), P51452; in the data active = inhibition above about 50%
Target sequence (P51452 whole entry, looked up): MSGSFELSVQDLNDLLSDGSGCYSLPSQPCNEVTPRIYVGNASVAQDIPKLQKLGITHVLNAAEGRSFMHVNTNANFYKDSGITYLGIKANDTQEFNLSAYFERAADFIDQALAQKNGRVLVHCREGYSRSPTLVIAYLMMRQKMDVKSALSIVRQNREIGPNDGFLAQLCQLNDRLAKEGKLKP
MazEF act = activators of E. coli MazEF toxin-antitoxin RNase, primary screen, biochemical, fluorescence, uHTS. activation, % at 20 µM. Endoribonuclease toxin MazF (Escherichia coli (strain K12)), P0AE70. 350,000 compounds, 0.32% hits. FAM/BHQ RNA-DNA oligo cleavage fluorescence, 5 h. AID 504720, 2011; in the data active = activation above about 50%
Target sequence (P0AE70 whole entry, looked up): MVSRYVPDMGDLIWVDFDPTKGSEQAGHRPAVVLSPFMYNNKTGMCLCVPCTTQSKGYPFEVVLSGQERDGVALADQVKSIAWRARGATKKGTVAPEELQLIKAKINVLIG
BoNT A protease = BoNT/A light chain protease inhibitors, primary screen, biochemical, flow cytometry, MLPCN library. multiplex microsphere protease substrate cleavage. 360,000 compounds, 0.17% hits. inhibition, % at 10 µM. Botulinum neurotoxin type A light chain protease (Clostridium botulinum A str. ATCC 3502); note: plate controls were buffer without enzyme for full effect and enzyme alone for no effect
Starred values were filed as active, the others as inactive; ? = inconclusive; . = not tested or not shown. Cut-off read from the data, not from the text of the source, unless noted: active = inhibition above about 30%; inconclusive = no clear call, values can overlap the other calls; inactive = below that.

SMILES	Anthrax LF prot	Bead autofluor	BoNT-F LC inh	DUSP3 inh	MazEF act	BoNT A protease
O=C(NCCN1CCOCC1)c1cc(-c2ccco2)on1	-6	17211*	-7	27	2	-4
CC1(C)CC(=O)C2=C(C1)OC(N)=C(C#N)C21CCN(Cc2ccccc2)CC1	4	14003	4	21	50*	-3
CCC(Sc1nc2ccccc2s1)C(=O)Nc1nnc(C)s1 (stereo not drawn)	-2	22870*	-2	19	-6	-1
CCOC(=O)c1c(NC(C)=O)sc2c1CCC(C=O)=C2Sc1ccccc1	41*	7887	40*	7	4	50*
COc1ccc(CCn2c(O)c(C=NCCN3CCCCC3)c(=O)[nH]c2=O)cc1OC	2	20570*	6	23	-8	4
CCOc1ccc(C(=O)NCC2(c3ccccc3)CCOCC2)cc1	-1	2975	-14	-12	0	-1
C=CCn1c(CCNC(=O)c2cccs2)nnc1SCC(=O)c1ccc(Cl)cc1	0	23328*	1	25	4	0
Cc1nn(CCc2n[nH]c(=S)n2C)c(C)c1Br	-3	15320	8	9	0	3
CCOC(=O)C1=C(CC)OC(N)=C(C#N)C1c1ccc(OC)c(C)c1OC (stereo not drawn)	-1	2513	-12	37	-7	-2
C=CCn1c(SCC(=O)O)nnc1-c1ccccc1	-6	22122*	0	26	0	0
Cc1nc(Cl)sc1C(=O)Nc1cccc(C(F)(F)F)c1	18	3694	9	.	3	0
COc1ccccc1CNC(=O)CCn1c(=O)[nH]c2ccsc2c1=O	0	21437*	-8	22	1	?
COc1ccc(-c2nc3c(C)cc(Br)cn3c2CC2CCCCC2)cc1OC	6	5431	2	.	.	2
CCOc1cc(C#N)c(NC(=O)CSc2nnnn2-c2ccc(OC)cc2)cc1OCC	-3	22206*	-11	22	10	-9
O=C(NCc1ccco1)c1ccccc1NS(=O)(=O)c1cccs1	-4	19002*	3	-9	0	3
COc1ccc2c(=O)c3c(=O)n(Cc4ccco4)c(-c4ccccc4)nc3oc2c1	2	10518	-1	18	11	0
Cc1cc(C(=O)Nc2cc(C(F)(F)F)ccc2N2CCOCC2)no1	0	5797	7	5	5	0
COc1cc(NC(=O)Nc2nnc([C@H]3C[C@H](O)[C@@H](CO)O3)s2)cc(OC)c1	-10	3515	-10	.	.	0
Cc1csc(/N=C/c2ccc([N+](=O)[O-])cc2)n1	-1	2190	-4	-4	-1	0
CCOC(=O)Cc1cc(=O)c2c(=O)n(-c3ccccc3)[nH]c2[nH]1	-2	22135*	2	22	-10	2
FC(F)(F)c1cccc(Cc2noc(CN3CCCC(OCc4ccccn4)C3)n2)c1 (stereo not drawn)	1	4337	-3	21	-9	-1
Cc1cc(C)n(-c2ccc(C(=O)OCC(=O)Nc3ccc(Cl)c(S(=O)(=O)N(C)C)c3)cc2)n1	-2	25627*	-7	27	1	?
Cc1ccccc1C1=NCC(=O)N(CC(=O)N2CCCCC2)c2sc(C)c(C)c21	0	22255*	-2	-5	0	?
O=C(Nc1ccc(Cl)cc1)N1CCSc2ccccc21	0	23243*	-1	-8	0	1
CCCCN(C)CCNC(=O)c1cc2cc3ccc(OC)cc3nc2o1	5	3451	5	17	8	-1
COC(=O)C1=C(c2cc3ccccc3o2)C[C@@H]2CC[C@H]1N2C(=O)NCc1ccco1	-7	3941	2	.	1	0
O=C(NCc1ccc2c(c1)OCO2)c1ccc(CN2CCOCC2)cc1	-1	16861*	-4	8	7	-1
Cc1ccc(CSc2nnc(-c3cccnc3)n2N)cc1	0	23095*	-4	31	1	-1
